SW480 rereplic = DNA re-replication induction in SW480 cells | Potency, µM (highest dose often 46.1 µM), inactives show top-dose re-replication activation, usual class: activators | 1.8% of 340,000 active | SW480 DNA re-replication, Hoechst DNA content imaging, 48 h; note: % of control where 0% means no effect; nearly all actives have a fitted effect of over 55% in size
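Compounds, transferred as 23 nL by pin tool, were incubated with cells for 48 hr; DNA content per nucleus was then quantified by Hoechst staining and fluorescence plate imaging.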
MCF10A rereplic = DNA re-replication induction in MCF 10a cells | 2.9% of 350,000 active | AID 624296 | MCF 10A DNA re-replication, Hoechst nuclear intensity, 48 h | Potency, µM (top dose mostly 46.1 µM), for the others: at the highest dose activity, positive = re-replication, most hits filed as activators; note: % of control where 0% means no effect; nearly all actives have a fitted effect of over 50% in size
KB-V1 MDR tox = kills drug-selected multidrug resistant KB-V1 cells. AID 1347076. 3.4% of 400,000 active. KB-V1 MDR cells viability, CellTiter-Glo, 72 h. Potency, µM (titrated, usually from 46.1 µM), actives largely listed as cytotoxic; note: % is set by controls: 0 for no effect and ±100 for the full control effect; nearly all actives have a fitted effect of over 60% in size
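Cytotoxicity via CellTiter-Glo luminescence after 72 h compound exposure at 37 degrees C. Cells: drug-selected KB-V1 line, DMEM phenol-red free plus 10% FBS. Compounds tested at multiple concentrations; normalized data fitted to concentration-effect curves.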
HT1080 IDH1KD tx = kills HT-1080 cells with IDH1 knockdown; HT-1080 IDH1 knockdown viability, ATP luminescence, 48 h; Potency, µM (top dose mostly 46.1 µM), for the others: at the top dose activity, negative = toxicity, actives largely listed as cytotoxic; 2% of 360,000 active;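 note: 0% = DMSO wells and -100% = cell-free medium wells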
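IDH1KD HT-1080 cells, 750/well, RPMI + 5% FBS; compound pinned after 2 h settling; 48 h, 37 °C; CellTiter-Glo luminescence; % activity normalised to DMSO and no-cell wells; curves fitted, classed by r2 and efficacy.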
KB-3-1 cytotox = kills parental KB-3-1 adenocarcinoma cells | KB-3-1 viability, CellTiter-Glo ATP luminescence, 72 h | Potency, µM (series often up to 46.1 µM), hits mostly cytotoxic | 1.4% of 400,000 active; note: % is set by controls: 0 for no effect and ±100 for the full control effect; nearly all actives have a fitted effect of over 60% in size
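Luminescent ATP read-out (CellTiter-Glo) measures survival of drug-naive KB-3-1 cells after 72 h compound exposure at 37 °C. Titration series was screened from lowest to highest concentration, with DMSO vehicle plates as background controls.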
HT1080-NT tox = kills 2HG-producing HT-1080-NT fibrosarcoma cells; HT-1080-NT fibrosarcoma viability, CellTiter-Glo ATP luminescence, 48 h; Potency, µM (top dose mostly 46.1 µM), without a hit: top-dose activity, negative = less viability, actives largely listed as cytotoxic; 1.6% of 360,000 active; AID 686970;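 note: NT is the 2HG producing partner of a matched IDH1 knockdown line; 0% = DMSO-treated cells and -100% = media-only wells without cells; nearly all actives have a fitted effect of over 55% in size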
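Read-out is CellTiter-Glo luminescence after 10 minutes at room temperature, following 48 hours' compound treatment of HT-1080-NT cells (750 cells/well, RPMI, 5% FBS, 37 degrees C).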
Starred values were filed as active, the others as inactive; i = inactive; u = inconclusive; x = no result shown; [ ] = remark or other dose. Compounds with a hit are over-represented: about 7.9% of the library has one in this group of screens. Calls come from the whole dose curve; as a rule, active = well fitted curve in the direction sought with a large enough effect; inconclusive = small, poorly fitted or top-dose-only effect, or another doubt; inactive = no such curve, though single readings can be large; an effect the other way counts as inactive or inconclusive. Potency is the fitted concentration of half-maximal effect.

SMILES	SW480 rereplic	MCF10A rereplic	KB-V1 MDR tox	HT1080 IDH1KD tx	KB-3-1 cytotox	HT1080-NT tox
CC(=O)N1c2ccc(S(=O)(=O)N3CCCCC3)cc2CC1C(=O)Nc1ccc(C)cc1 (stereo unspecified)	2.4%	0.7%	i	-17.2%	i	-14.3%
CC1(C)NC(C)(C)c2nonc2/C1=N\O	-3.2%	4.1%	i	2.8%	i	1.6%
CCCCn1c(N)c(N(CCOC)C(=O)CCCc2nc3ccccc3c(=O)[nH]2)c(=O)[nH]c1=O	23.1µM*	9.2%	i	-3.6%	u	-3.4%
Cc1ccc(-n2ncc3c(N4CCN(Cc5ccccc5)CC4)ncnc32)cc1C	x	x	u	x	i	x
Cc1[nH]n(-c2ccccc2)c(=O)c1/C=N/NC(=O)COc1ccccc1[N+](=O)[O-]	13µM*	u	u	u	u	u
O=C(Cc1ccccc1)NCC(=O)N/N=C/c1ccc(C(=O)O)cc1	-6.9%	-12.9%	u	-0.7%	i	8.5%
CC(C)(C)C1=CC(=O)C(=O)C(C(C)(C)C)=C1	18.4µM*	u	13µM*	u	i	u
CCC1CCCCN1c1nc(-c2ccncc2)nc2ccccc12 (stereo unspecified)	u	23.1µM*	u	u	u	17.8µM*
COc1ccc(C(=O)C2CCCN(Cc3cccn3-c3ccccn3)C2)cc1F (stereo unspecified)	1.7%[1.84 µM]	u	i	u	i	-14.7%
CCOC(=O)C1=C(CC)Nc2ccccc2N/C1=N\S(=O)(=O)c1ccccc1F	-1.5%	-1.5%	i	1.2%	i	3.7%
CCNC(=O)n1cc(-n2cncn2)c(-c2ccccc2)n1	3.2%	2.7%	u	-9.2%	i	-4.2%
COc1ccccc1CC(=O)Nc1sc2c(c1C(N)=O)CCCC2	-8.9%	11.0%	i	u	i	u
CCN(CC)c1ccc(N)cc1	u	u	i	14.6µM*	u	8.2µM*
CC(C)(C)NC(=O)c1ccc2c(c1)N(CC(=O)N1CCN(c3ccc(F)cc3)CC1)C(=O)C(C)(C)O2	-7.1%	3.6%	3.66µM*	4.1%	i	8.5%
O=C(c1ccc(S(=O)(=O)c2ccccc2)cc1)N1CCc2ccccc2C1	-4.1%	3.7%	18.4µM*	-2.2%	i	-11.5%
CC(C)C(=O)OCC(=O)[C@@]12OC(C3CCCCC3)O[C@@H]1CC1C3CCC4=CC(=O)C=C[C@]4(C)C3[C@@H](O)C[C@@]12C (stereo partly specified)	11.9µM*	u	x	x	x	x
CCOc1ccc(NC(=O)CN(C)C(=O)c2ccc(C3SCCS3)cc2)cc1OCC	-4.5%	-7.6%	i	-6.9%	i	-9.3%
Cn1c(C(=O)Nc2ccc3c(c2)OCO3)cc2sccc21	-1.6%	7.3%	u	1.9%	i	2.6%
CC(=O)Nc1ccc(-c2ccnc3c2CC(C)(C(=O)Nc2cccc(OC(F)(F)F)c2)O3)cc1 (stereo unspecified)	x	x	u	u	u	25.9µM*
C(=C\c1nc(N2CCCCCC2)c2ccccc2n1)/c1ccccc1	u	20.6µM*	18.4µM*	u	i	u
CCCNS(=O)(=O)c1ccc(CCC(=O)Nc2ccc3c(c2)OCCO3)cc1	0.7%	-23.5%	i	3.6%	i	4.2%
CCOC(=O)c1cnc2ccc(Cl)cc2c1Nc1ccc(N2CCOCC2)cc1	x	x	i	x	i	x
COc1ccc(-n2cc(-c3ccc(Br)cc3)[nH]c2=S)cc1	-0.2%	4.1%	i	13.0%	i	7.7%
Cc1nc(C)c(Cc2ccccc2Cl)c(=O)[nH]1	1.0%	-5.3%	i	7.9%	i	9.0%
Cc1ccc(S(=O)(=O)Nc2cccc3cccnc23)cc1	u	u	u	-19.9%	i	-1.9%
SMILES	SW480 rereplic	MCF10A rereplic	KB-V1 MDR tox	HT1080 IDH1KD tx	KB-3-1 cytotox	HT1080-NT tox
CCN(CC)S(=O)(=O)c1ccc(N2CCN(C)CC2)c(NC(=O)Nc2ccc(C)cc2)c1	1.8%	11.6µM*	i	20.6µM*	i	8.2µM*
O=c1c2ccccc2ncn1Cc1nc2ccccc2s1	-2.4%	21.3%	i	1.0%	i	6.4%
CCOC(=O)C1CCCN(C(=S)Nc2ccc(C)cc2C)C1 (stereo unspecified)	0.7%	0.0%	14.6µM*	9.8%	i	-0.2%
C(=C\c1ccncc1)/c1ccccc1	-7.6%	4.6%	i	19.0%	i	24.3%
CCOC(=O)CNC(c1ccccc1)c1cc(Br)ccc1NC(=O)OCC (stereo unspecified)	3.5%	18.7%	i	0.6%	i	3.6%
COc1cc(C(=O)OC2CC3CCC2(C)C3(C)C)ccc1OC(C)=O (stereo unspecified)	u	14.6µM*	u	-9.2%	i	0.7%
CCOC(=O)C1=C(C)N=c2s/c(=C\c3ccc(OCC(=O)O)c(OC)c3)c(=O)n2C1c1ccc(OC)cc1 (stereo unspecified)	-0.7%	23.1µM*	i	1.7%	i	8.1%
COc1cc(N=c2c([N+](=O)[O-])nn(-c3ccc4c(c3)OCCO4)n2O)cc(OC)c1	u	20.6µM*	6.51µM*	u	u	-18.5%
CCOC(=O)c1ccc(N2CCCCC2)c(NS(=O)(=O)c2ccc(C)cc2)c1	u	20.6µM*	u	u	u	u
COc1ccccc1-c1nc(C#N)c(N2CCc3ccccc3C2)o1	16.9%	16.4µM*	u	-20.2%	u	4.1%
O=C(COc1ccc(Cl)cc1Cl)N1CCCN(C(=O)COc2ccc(Cl)cc2Cl)CC1	u	u	8.2µM*	u	u	-26.9%
CCCC(=O)N(Cc1cc(=O)[nH]c2ccccc12)c1ccc(OC)cc1	-5.7%	6.1%	i	-13.0%	i	-1.7%
CCN(CC)c1ccc(/C=N/NC(=O)c2nnn(-c3nonc3N)c2C(C)C)c(O)c1	23.1µM*	18.4µM*	i	1.3µM*	1.3µM*	u
Cc1nn(CC(=O)NCc2cccc(F)c2)c(=O)c2cccn12	-3.2%	-0.6%	i	-1.7%	i	6.6%
CCCCNC(=O)CN1C(=O)COc2ccc(S(=O)(=O)N3CCCC3)cc21	x	x	i	x	i	x
O=C(O)Cc1ccc(NC(=O)c2ccc(Cl)c(Cl)c2)cc1	1.0%	25.0%	i	1.8%	u	-7.7%
